Assay outcomes from PubChem BioAssay.
SW480 rerep = A quantitative high throughput screen for small molecules that induce DNA re-replication in SW480 colon adenocarcinoma cells; AID 624297, 2012; SW480 DNA re-replication, Hoechst DNA content imaging, 48 h; Potency, µM (series often up to 46.1 µM), for the others: at the top dose re-replication activation, most hits filed as activators; 340,000 tested, 1.8% active; note: potency is the fitted concentration of half-maximal effect; % of control where 0% means no effect; nearly all actives have a fitted effect of over 55% in size
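Treated cells incubate 48 hr (37 C, 5% CO2), are stained 40 min with Hoechst, and nuclear fluorescence is enumerated; a rise in nuclei with high DNA signal marks re-replication.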
KB-3-1 tox = qHTS assay for MDR1-selective chemotherapeutics: Primary screen using the parental adenocarcinoma cell KB-3-1 | KB-3-1 viability, CellTiter-Glo ATP luminescence, 72 h | Potency, µM (titrated, usually from 46.1 µM), actives largely listed as cytotoxic | 400,000 tested, 1.4% active; note: potency is the fitted concentration of half-maximal effect; % is set by controls: 0 for no effect and ±100 for the full control effect; nearly all actives have a fitted effect of over 60% in size
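72 h, 37 °C compound treatment of KB-3-1 parental cells; CellTiter-Glo added, 10 min, luminescence read. Data corrected against DMSO-only plates and normalized before curve fitting.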
MCF10A rereplic = A quantitative high throughput screen for small molecules that induce DNA re-replication in MCF 10a normal breast cells; MCF 10A DNA re-replication, Hoechst nuclear intensity, 48 h; Potency, µM (highest dose often 46.1 µM), inactives show at the highest dose activity, positive = re-replication, usual class: activators; 350,000 tested, 2.9% active; AID 624296, 2012; note: potency is the fitted concentration of half-maximal effect; % of control where 0% means no effect; nearly all actives have a fitted effect of over 50% in size
KCNH2 3.1 inh = qHTS for Inhibitors of KCHN2 3.1: Mutant qHTS. Potassium voltage-gated channel subfamily H member 2, brain isoform KCNH2 3.1 (human). U2OS KCNH2 3.1, thallium flux FluxOr; stronger effect = lower value. activity change, % (tested at about 1.8 µM). 340,000 tested, 0.95% active. AID 720553, 2013;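 active = maximum activity change below -70%; inconclusive = maximum activity change from -70% to -50%; inactive = maximum activity change above -50%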;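 note: thallium influx rate constant from kinetic fluorescence after stimulation buffer; % is set by controls: 0 for no effect and ±100 for the full control effect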
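Virally transduced U2OS (3.1 isoform, 4 h infection in dark at RT) → overnight 37 C → FluxOr + Red40 in HBSS/HEPES, 45 min → stimulation buffer, 2 min kinetic read → rate constant vs DMSO controls.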
KCNH2 WT inh = qHTS for Inhibitors of KCHN2 3.1: Wildtype qHTS; Voltage-gated inwardly rectifying potassium channel KCNH2 (Homo sapiens), Q12809; U2OS, BacMam KCNH2, thallium flux FluxOr; stronger effect = lower value; 340,000 tested, 0.37% active; activity change, % at 1.84 µM;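 active = maximum activity change below -70%; inconclusive = maximum activity change between -70% and -50%; inactive = maximum activity change above -50%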; note: % is set by controls: 0 for no effect and ±100 for the full control effect
Target sequence (Q12809 whole entry, looked up): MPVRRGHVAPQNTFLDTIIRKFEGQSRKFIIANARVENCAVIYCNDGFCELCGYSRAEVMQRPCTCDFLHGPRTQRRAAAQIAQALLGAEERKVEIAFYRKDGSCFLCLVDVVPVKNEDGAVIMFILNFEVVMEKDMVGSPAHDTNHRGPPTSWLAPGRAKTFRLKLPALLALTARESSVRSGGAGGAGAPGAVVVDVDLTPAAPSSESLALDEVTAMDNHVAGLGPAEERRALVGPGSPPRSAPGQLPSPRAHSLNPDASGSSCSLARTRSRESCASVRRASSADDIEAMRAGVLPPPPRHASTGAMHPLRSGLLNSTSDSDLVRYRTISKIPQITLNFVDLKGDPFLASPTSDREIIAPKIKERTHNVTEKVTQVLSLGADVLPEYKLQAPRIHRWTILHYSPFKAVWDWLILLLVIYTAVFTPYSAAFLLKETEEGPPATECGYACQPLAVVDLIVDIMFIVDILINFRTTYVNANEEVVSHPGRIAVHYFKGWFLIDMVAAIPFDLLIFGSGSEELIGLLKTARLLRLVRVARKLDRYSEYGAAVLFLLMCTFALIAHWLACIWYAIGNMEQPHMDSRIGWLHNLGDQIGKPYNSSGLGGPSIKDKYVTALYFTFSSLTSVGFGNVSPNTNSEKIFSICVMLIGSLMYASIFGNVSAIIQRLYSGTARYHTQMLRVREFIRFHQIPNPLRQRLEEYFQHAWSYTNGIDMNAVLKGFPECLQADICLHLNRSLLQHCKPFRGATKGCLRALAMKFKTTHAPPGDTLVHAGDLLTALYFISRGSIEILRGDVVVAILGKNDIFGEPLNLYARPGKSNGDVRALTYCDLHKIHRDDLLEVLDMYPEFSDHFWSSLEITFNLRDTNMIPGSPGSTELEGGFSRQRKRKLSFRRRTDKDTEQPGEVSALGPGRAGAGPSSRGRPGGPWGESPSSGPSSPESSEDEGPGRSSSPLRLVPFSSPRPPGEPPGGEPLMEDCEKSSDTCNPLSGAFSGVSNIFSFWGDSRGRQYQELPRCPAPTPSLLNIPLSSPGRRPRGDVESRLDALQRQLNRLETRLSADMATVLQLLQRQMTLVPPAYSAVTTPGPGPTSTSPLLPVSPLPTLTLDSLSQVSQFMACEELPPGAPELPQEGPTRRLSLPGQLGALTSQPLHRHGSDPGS
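U2OS cells transduced with wild-type KCNH2 virus are loaded with FluxOr dye for 45 min, and thallium flux is measured in kinetic reads before and after stimulation buffer. Rate constants are normalized to DMSO controls.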
KB-V1 cytotox = qHTS assay for MDR1-selective chemotherapeutics: Primary screen using the drug-selected MDR subline cells KB-V1 | KB-V1 MDR cells viability, CellTiter-Glo, 72 h | Potency, µM (titrated, usually from 46.1 µM), hits mostly cytotoxic | 400,000 tested, 3.4% active | AID 1347076, 2019; note: potency is the fitted concentration of half-maximal effect; % is set by controls: 0 for no effect and ±100 for the full control effect; nearly all actives have a fitted effect of over 60% in size
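KB-V1 cells (P-gp-expressing MDR subline of KB-3-1) in phenol-red-free DMEM with 10% FBS were exposed to library compounds over a concentration series for 72 h at 37 degrees C. Viability read by CellTiter-Glo luminescence; concentration-effect curves fitted after normalization.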
The depositor's hits bear a star; i = inactive; ? = inconclusive; · = not tested or not shown; [ ] = remark or other dose. An excerpt weighted towards active compounds, which were near 7.6% of everything screened. Unless noted, calls come from the whole dose curve; as a rule, active = well fitted curve in the direction sought with a large enough effect; inconclusive = small, poorly fitted or top-dose-only effect, or another doubt; inactive = no such curve, though single readings can be large; an effect the other way counts as inactive or inconclusive.

SMILES | SW480 rerep | KB-3-1 tox | MCF10A rereplic | KCNH2 3.1 inh | KCNH2 WT inh | KB-V1 cytotox
CC(=O)O[C@@H]1C[C@H]2C(C)=C[C@H]3OC(=O)[C@@H](C)[C@H]3C[C@H]2[C@]1(C)O | -14% | i | -3% | 7 | -2 | i
Cc1c(Cl)cccc1-n1ncc(C(=O)Nc2ccc(Br)cc2F)c1C1CCNCC1 | · | i | · | · | · | i
O=C(COC(=O)/C=C/c1ccccc1)Nc1nnc(-c2ccccc2)o1 | 5% | i | ? | -4 | 3 | i
COc1ccc(NC(=O)CC2C(=O)N(c3ccc(OC)cc3)C(=O)N2CCc2cccs2)cc1 (configuration not stated) | 0% | i | 8% | -5 | 1 | 15µM*
CCC(C)NC(=O)c1nc2c(nnn2Cc2ccccc2Cl)c(=O)[nH]1 (configuration not stated) | -5% | i | 1% | 10 | -7 | i
CCOc1ccccc1OCC(=O)Nc1nnc(COC)s1 | 0% | i | 5% | -4 | -9 | 18µM*
Cc1cc(C)cc(NC(=O)C2CCN(S(=O)(=O)c3ccc4c(c3)oc(=O)n4C)CC2)c1 | · | i | · | · | · | i
NCc1ccccc1 | ? | i | -12% | 7 | 6 | i
CCn1c(=O)c(C(=O)NCc2ccc(Cl)cc2)c(O)c2ccccc21 | -52% | i | 0.58µM* | -6 | -5 | i
CC1=CC(C)(C)Nc2ccc(OC(=O)CCN3C(=O)c4ccccc4C3=O)cc21 | 9.2µM* | ? | 6.5µM* | 9 | 1 | ?
Cc1c(NC(=O)COC(=O)CSc2ccc(C(N)=O)cc2[N+](=O)[O-])c(=O)n(-c2ccccc2)n1C | 2% | i | ? | · | 16 | i
CCOCCCNc1nc2nc3ccc(C)cn3c(=O)c2cc1C(=O)NCC1CCCO1 (configuration not stated) | 9.2µM* | i | 10µM* | -1 | 0 | i
CCCN(CC(=O)Nc1ccccc1OC)C(=O)c1ccc2c(c1)NC(=O)C(C)S2 (configuration not stated) | -35% | i | 1% | 1 | 7 | i
C=CCSc1nnc(NC(=O)CN2C(=O)NC3(CCCC3)C2=O)s1 | -8% | i | 14% | -1 | 4 | i
COc1ccc(CCNC(=O)C2CCN(c3nc4ccccc4nc3C(F)(F)F)CC2)c(OC)c1 | · | i | · | · | · | i
COc1ccc(Cl)cc1NC(=O)Cn1ncc2c3ccccc3n(C)c2c1=O | · | i | · | · | · | i
Fc1ccccc1COc1cccc(/C=N/n2cnnc2)c1 | -3% | i | 4% | -1 | -9 | 13µM*
CCOc1ccc(-c2cc(C(=O)N3CCN(c4cccc(C(F)(F)F)c4)CC3)c3ccccc3n2)cc1 | · | 5.8µM* | · | · | · | ?
COc1ccc(C)cc1S(=O)(=O)N1CCN(C/C=C/c2ccccc2)CC1 | -3% | i | 0% | -9 | 5 | 18µM*
CC1CN(CC(=O)NCc2ccccc2)CC(C)O1 (configuration not stated) | -3% | i | -2% | -4 | -9 | i
CCc1nnc(NC(=O)CN2CCN(Cc3ccc(C)cc3)CC2)s1 | ? | i | 0.92µM* | -31 | 33 | i
COc1ccc(-c2csc(C(O)c3ccc(F)c(F)c3)n2)cc1 (configuration not stated) | · | i | · | · | · | i
Cc1sc2nc3c4ccccc4c(NCc4ccco4)nn3c(=O)c2c1C | 4.6µM* | i | 2.6µM* | 11 | -6 | i
CCCNS(=O)(=O)c1ccc(CCC(=O)N2CCN(c3ccc(OC)cc3)CC2)cc1 | 0% | i | 4% | 6 | -23 | 21µM*
CC(=O)N(C(C)=O)c1c(C#N)c(C)n(-c2ccccc2)c1C(=O)c1ccccc1 | ? | i | 6.5µM* | -8 | 3 | ?
SMILES | SW480 rerep | KB-3-1 tox | MCF10A rereplic | KCNH2 3.1 inh | KCNH2 WT inh | KB-V1 cytotox
COc1cc(NS(=O)(=O)c2ccc3c(c2)C(C)(C)C(=O)N3C)cc(OC)c1 | -2% | i | -3% | -3 | 19 | i
COc1ccc(S(=O)(=O)n2nc(C)c(S(=O)(=O)N3CCCCC3)c2C)cc1 | · | i | · | · | · | i
O=C(NC1(C(F)(F)F)NC(=O)N(c2ccc(F)cc2)C1=O)c1ccncc1 (configuration not stated) | -2% | i | -2% | -1 | -6 | i
Cc1ccc2nc(-c3ccccc3)cc(C(=O)N3CCc4ccccc4C3)c2c1 | 7% | i | ? | -16 | -8 | i
CCc1nnc(NC(=O)CCN(c2cc(C)cc(C)c2)S(=O)(=O)c2ccc(Cl)cc2)s1 | 26% | ? | ? | 4 | -5 | 2.6µM*
COCCn1c(=NC(=O)c2ccc(S(=O)(=O)N3CCc4ccccc4C3)cc2)sc2cc(S(N)(=O)=O)ccc21 | -4% | i | -2% | ? | -26 | i
Cc1ccc(S(=O)(=O)c2nc(S(=O)(=O)c3ccccc3)sc2N2CCN(C)CC2)cc1 | 36% | ? | 23µM* | 1 | 3 | ?
Cc1ccc(N2CCN(C(=O)Nc3cccc([N+](=O)[O-])c3)CC2C)cc1 (configuration not stated) | 1% | i | -2%[9.22 µM] | -74* | -77* | ?
CCn1cc(C2=NC(c3ccccc3)CO2)c2ccccc21 (configuration not stated) | 2% | 8.2µM* | ? | 1 | 9 | ?
COC(=O)c1ccc(N)c(N=CC2=C(O)CC(C)(C)CC2=O)c1 | -2% | ? | ? | -2 | -3 | i
Cc1ccc(C2=NC3(CCCCC3)N=C2SCC(=O)Nc2ccc3c(c2)OCCO3)cc1 | ? | i | 23% | 2 | 1 | i
CC(=O)O[C@H]1CC(=O)OC(C)(C)C2CC(=O)[C@]3(C)C(CC[C@@](C)([C@@H](O[C@@H]4O[C@H](CO)[C@@H](O)[C@H](O)[C@H]4O)c4ccoc4)[C@@]34O[C@@H]4C(=O)O)[C@]21C (some centres not stated) | -10% | i | 0% | 0 | -3 | i
NC(=S)N/N=C1\CCSc2ccc(Cl)cc21 | 18µM* | i | -2% | 5 | 2 | ?
Cc1ccc2nc(Nc3nc(-c4ccccc4)cc(=O)[nH]3)nc(C)c2c1 | 11% | i | ? | 2 | -1 | i
COc1cc(/C=N/NC(=O)CCN2CCN(C(c3ccccc3)c3ccccc3)CC2)ccc1O | ? | i | ? | -106* | -43 | i
COc1ccc(CCNC(=O)C2CCN(S(=O)(=O)N3CCC4(CC3)OCCO4)CC2)cc1OC | -4% | ? | 2% | -3 | -4 | i
COc1ccc(NC(=O)c2cc(-c3ccc(OC)c(OC)c3)nc3ccccc23)c(OC)c1 | 3% | ? | ? | -17 | 0 | ?
CCOc1ccccc1/C=C/c1nc2ccccc2[nH]c1=O | 23µM* | i | ? | -9 | -9 | i
C/C(=N\Nc1ccc([N+](=O)[O-])cc1)c1ccc(O)cc1 | 23µM* | i | 15µM* | -3 | -15 | i
